# The list is not random: actives were taken first. Their share in the collection is about 3.7%.
# esBAF inh = Bmi1 luciferase reporter increase in mESCs, primary screen, esBAF inhibitor project, mouse ES cells, Bmi1 luciferase knock-in, single point; 24 h; 100% = twice the neutral-well signal; reporter increase, % at 12.5 µM; 350,000 tested, 2% active; AID 602393, 2012; in the data active = activation above about 40%; inconclusive = no clear call, values can overlap the other calls;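 also: 0% = median of the plate's neutral control wells and 100% = double that signal; a rise in the Bmi1 reporter signal indicates esBAF inhibition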
# Wnt bcat act = Wnt/beta-catenin pathway activators, primary screen, cell-based, plate reader, single point | activation, % at 9.35 µM | Wnt/beta-catenin reporter cell assay, activator | 300,000 tested, 1.2% active | AID 743398, 2014; in the data active = activation above about 30%, passing the limit was not always enough; inconclusive = no clear call, values can overlap the other calls;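 also: 0% = neutral control wells and 100% = positive control wells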
# Ecoli rRNA inh = reduced GFP signal of wild-type E. coli, primary screen, bacterial rRNA inhibitor project, GFP/RFP fluorescence, OD600, single point; AID 720706, 2013; GFP signal change (wild-type ribosome), % (concentration not given with the values); 350,000 tested, 1.6% active; E. coli WT GFP vs humanized-ribosome RFP mutants, 24 h; active compounds read low; DMSO median 0, no signal -100;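 active = significant combined selectivity score with lowered wild-type GFP, culture density cut under 30%, mutant RFP and density less affected; inactive = any of these conditions unmet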
# MLL AF4-AF9 inh = inhibitors of AF4 peptide binding to AF9, primary screen, biochemical, AlphaScreen, biotin-AF4 peptide, FLAG-AF9, single point; Protein AF-9 (Homo sapiens), P42568; inhibition, % at 10 µM; 350,000 tested, 0.47% active; AID 651704, 2012;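 active = every replicate reaching a set inhibition limit, whatever the replicate mean, cut at about 25% in these data; inconclusive = mean inhibition reaches that limit but some replicates miss it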;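 also: 0% = plate neutral control median and 100% = total signal loss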
# Target sequence (P42568 whole entry, looked up): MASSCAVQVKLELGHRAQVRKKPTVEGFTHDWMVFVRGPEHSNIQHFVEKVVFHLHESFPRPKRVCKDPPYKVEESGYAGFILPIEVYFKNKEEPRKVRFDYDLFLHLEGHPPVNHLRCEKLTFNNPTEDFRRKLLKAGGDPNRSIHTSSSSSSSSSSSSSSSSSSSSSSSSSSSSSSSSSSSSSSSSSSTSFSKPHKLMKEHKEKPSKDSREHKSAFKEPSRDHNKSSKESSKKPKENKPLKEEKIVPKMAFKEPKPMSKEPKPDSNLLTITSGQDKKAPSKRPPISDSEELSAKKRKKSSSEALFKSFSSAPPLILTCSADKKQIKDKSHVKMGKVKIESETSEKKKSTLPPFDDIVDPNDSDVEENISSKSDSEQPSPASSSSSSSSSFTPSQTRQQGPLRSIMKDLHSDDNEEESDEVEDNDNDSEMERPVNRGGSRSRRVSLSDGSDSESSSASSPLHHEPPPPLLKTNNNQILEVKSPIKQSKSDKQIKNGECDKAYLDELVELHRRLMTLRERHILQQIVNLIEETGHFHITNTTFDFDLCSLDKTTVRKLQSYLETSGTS
# MITF TRPM1 HTS = activators of MITF-driven TRPM1 promoter reporter, primary screen, cell-based, SK-MEL-5, luciferase, single point | SK-MEL-5 TRPM1-promoter luciferase, 24 h; % of positive control, neutral wells = 0 | activation, % at 12.5 µM | 300,000 tested, 0.75% active | AID 588334, 2011;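 active = mean activation of at least 80% with every replicate also reaching 80%; inconclusive = mean reaches 80% but some replicate falls short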;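 also: 0% = neutral control wells and 100% = parthenolide positive control wells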
# Ring1 derepress = Ring1 mRNA increase in mouse ESCs, confirmation, esBAF inhibitor project, cell-based, mouse ESC, RT-qPCR, cherry-pick; shares compounds with esBAF inh; mouse ESC E14, Ring1 mRNA RT-qPCR fold change; fold change at 33 µM; 550 tested, under 10 active; AID 743176, 2013;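 active = Ring1 gene expression raised more than 2-fold over untreated cells in both replicates at either tested dose; inconclusive = only one replicate above 2-fold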;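 also: Ring1 transcript normalised to actin housekeeping signal by TaqMan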
# Fgf4 repress = Fgf4 mRNA decrease in mouse ESCs, confirmation, esBAF inhibitor project, cell-based, mouse ESC, RT-qPCR, cherry-pick; mouse ESC E14, Fgf4 mRNA qPCR fold change; active compounds read low; 550 tested, 4% active; Fgf4 expression fold change at 33 µM; AID 743177, 2013; shares compounds with esBAF inh;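 active = Fgf4 expression under 0.8 fold of control in both repeat measurements at one or both tested doses; inconclusive = under 0.8 fold in just a single repeat measurement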;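 also: Fgf4 transcript normalised to actin in duplex TaqMan qPCR; cells exposed to compound for 24 h before lysis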
# esBAF Bmi1 qPCR = esBAF inhibition via Bmi1 de-repression, confirmation, cell-based, RT-qPCR, mouse ESC, single point, cherry-pick; AID 743180, 2013; shares compounds with esBAF inh; 550 tested, under 10 active; mouse ESE14 ES cells, Bmi1 mRNA qPCR fold; active compounds read high; fold change at 33 µM;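 active = Bmi1 expression fold change above 6 at either tested concentration, seen in replicate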;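 also: higher fold means more Bmi1 de-repression and stronger esBAF inhibition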
# A549 cytotox = A549 cell cytotoxicity, cytotoxicity control, plate reader, single point, cherry-pick; shares compounds with esBAF inh; cell viability change % (negative = cytotoxic), % at 25 µM, hits read low; 550 tested, under 10 active; call rule not given here
# HepG2 cytotox SP = HepG2 cell cytotoxicity, cytotoxicity control, plate reader, single point, cherry-pick | shares compounds with esBAF inh | active compounds read low | activity change, negative = inhibition, % at 25 µM | 550 tested, 4% active | AID 743189, 2013; in the data active = activity change below about -50%
# HEK293 tox SP = HEK293 cell cytotoxicity, cytotoxicity control, plate reader, single point, cherry-pick | shares compounds with esBAF inh | activity change, negative = inhibition, % at 25 µM, hits read low | 550 tested, 3% active; in the data active = activity change below about -38%, passing the limit was not always enough
# * marks the source's active call; other numbers are inactive results; ? = inconclusive; nt = not tested or not shown.
SMILES,esBAF inh,Wnt bcat act,Ecoli rRNA inh,MLL AF4-AF9 inh,MITF TRPM1 HTS,Ring1 derepress,Fgf4 repress,esBAF Bmi1 qPCR,A549 cytotox,HepG2 cytotox SP,HEK293 tox SP
C[C@H](CO)N1C[C@H](C)[C@@H](CN(C)C(=O)Nc2ccc(C(F)(F)F)cc2)OCCCC[C@H](C)Oc2ccc(NC(=O)Cc3ccccc3)cc2C1=O,20,nt,1,nt,nt,nt,nt,nt,nt,nt,nt
CSc1ccccc1NC(=O)c1ccc(N2CCCC2=O)cc1,73*,24,-1,-4,58,1.2,0.82,1.3,-3,-15,5
COc1ccc2nc(C(c3ccc(C)cc3)n3c(-c4ccccc4Br)nc4ccccc43)[nH]c2c1 (stereo not given),?,-3,-20,0,nt,0.96,1.2,1.7,-8,4,-25
C[C@H](CO)N1C[C@H](C)[C@H](CN(C)C(=O)Nc2ccc3c(c2)OCO3)OCCCC[C@H](C)Oc2ccc(N(C)C)cc2C1=O,3,nt,-4,nt,nt,nt,nt,nt,nt,nt,nt
Clc1ccc(-c2cnnc(-c3ccccn3)n2)cc1,83*,25,-21,-2,?,1.2,1.3,2,-23,-31,-21
C[C@H](CO)N1C[C@H](C)[C@H](CN(C)C(=O)C2CCCCC2)OCCCC[C@H](C)Oc2ccc(NC(=O)Nc3ccc(C(F)(F)F)cc3)cc2C1=O,2,nt,2,-1,nt,nt,nt,nt,nt,nt,nt
CC(=O)Nc1ccc2nc(-c3cccs3)[nH]c2c1,26,11,nt,nt,25,nt,nt,nt,nt,nt,nt
c1ccc(-c2ccc3[nH]ccc3c2)cc1,59*,17,1,6,93*,1,0.99,2.1,2,-17,8
Oc1ccccc1C=NN1CCCCCC1,77*,-1,-4,2,69,1.2,0.81,1.4,-4,20,2
N#C[C@H]1[C@@H](c2ccccc2C2=CCCC2)[C@H](CO)N1C(=O)CN1CCOCC1,nt,nt,-6,0,nt,nt,nt,nt,nt,nt,nt
Cn1c(/N=C(\N)c2ccccc2)nc2ccccc21,83*,4,-1,0,nt,1.2,0.87,1.7,-8,-5,-12
CCC1c2ccc(C)n2CCN1C(=O)Nc1ccccc1C(=O)OC (stereo not given),-14,nt,nt,nt,-12,nt,nt,nt,nt,nt,nt
Nc1[nH]c(C(=O)c2ccccc2)c(-c2ccc(F)cc2)c1C(=O)NCc1ccccc1,nt,-2,3,0,nt,nt,nt,nt,nt,nt,nt
CCCS(=O)(=O)N1CCC(C(=O)NC2CCC(C)CC2)CC1 (stereo not given),56*,nt,nt,nt,74,1.1,0.89,1.3,-8,-22,-7
O=C1NC[C@H](CCCCN2C[C@H](Cc3ccccc3)N(CC3CCCCC3)C(=O)C2=O)N(CC2CCCCC2)C1=O,nt,-2,15,6,nt,nt,nt,nt,nt,nt,nt
c1ccc(-c2cc3ccccc3[nH]2)cc1,54*,28,2,-1,96*,0.96,1.1,1.2,-3,-24,-17
COc1ccc(NC(=O)c2cc(F)cc(F)c2)cc1Cl,58*,56*,6,nt,nt,1.4,1.1,1.5,-7,-11,0
Nc1cc2c(cc1Cl)-c1ccccc1C2,108*,0,-25,50*,67,0.86,0.82,1.6,-3,15,-4
Cc1ccc(NC(=O)C(=O)Nc2ccc(C)cn2)nc1,57*,2,16,2,79,0.97,1.1,1.1,-17,-28,-13
CC(=O)Oc1ccc(-c2csc(Nc3ccc(Cl)cn3)n2)cc1,59*,8,-2,-1,nt,1.4,0.9,1.7,-9,-12,-1
CC(C)CNC(=O)NC(=O)COc1ccc(C=O)cc1,-6,1,nt,nt,-7,nt,nt,nt,nt,nt,nt
C=CCn1c(NCc2ccc(OC)cc2O)nc2ccccc21,61*,4,-29,-4,nt,1,0.96,1.8,-5,-68*,-11
CC(=O)Nc1cc2c3c(cccc3c1)-c1ccccc1-2,70*,6,-18,-2,34,1.3,?,1.5,-5,27,-7
Nn1cnnc1N/N=C/c1ccc(Cl)cc1Cl,4,2,0,5,-7,nt,nt,nt,nt,nt,nt
COc1ccc(-c2nnn(Cc3ccccc3)n2)cc1,79*,15,3,-7,36,1.1,0.87,1.3,-4,-1,3
SMILES,esBAF inh,Wnt bcat act,Ecoli rRNA inh,MLL AF4-AF9 inh,MITF TRPM1 HTS,Ring1 derepress,Fgf4 repress,esBAF Bmi1 qPCR,A549 cytotox,HepG2 cytotox SP,HEK293 tox SP
Oc1cccc(/C=N/N2CCCCC2)c1O,61*,?,2,0,67,1,1.2,1.9,-12,-43,-16
Nc1n[nH]c(N)c1N=Nc1ccc(Cl)cc1,53*,-3,nt,1,53,1.4,1.1,1.9,0,3,5
C[C@H](CO)N1C[C@H](C)[C@@H](CN(C)Cc2ccc(C(F)(F)F)cc2)OCCCC[C@H](C)Oc2ccc(N(C)C)cc2C1=O,-4,nt,-7,22,nt,nt,nt,nt,nt,nt,nt
C[C@@H]1C=CCCO[C@]12C(=O)N(Cc1ccccc1C(F)(F)F)c1cccc(Br)c12,nt,-5,4,nt,nt,nt,nt,nt,nt,nt,nt
COC(=O)Cc1ccc(OCc2ccc(Cl)nc2)cc1,59*,-2,-15,2,95*,1.2,0.91,1.8,0,-30,-4
Cc1ccc(O)c(N=Cc2sc3ccccc3c2Cl)c1,-4,5,9,5,5,nt,nt,nt,nt,nt,nt
CCOC(=O)c1cnc2c(-c3cccc(Br)c3)cnn2c1C,nt,6,nt,nt,58,nt,nt,nt,nt,nt,nt
COc1cc(/C=C/c2nc3ccccc3c(=O)[nH]2)ccc1OC(F)F,56*,35*,9,-2,?,1.2,1,1.5,-8,-24,-1
COCC#Cc1cnc2c(c1)C(=O)N([C@H](C)CO)C[C@@H](C)[C@@H](CN(C)C(=O)Cc1ccncc1)O2,2,nt,8,-1,nt,nt,nt,nt,nt,nt,nt
O=C(c1ccccn1)N1C[C@@H]2[C@H](c3ccccc31)[C@@H](CO)N2C(=O)Nc1ccccc1,-9,nt,1,-2,nt,nt,nt,nt,nt,nt,nt
CSc1ccc(/C=N/n2c(C)nnc2C)cc1,-3,-9,5,0,-4,nt,nt,nt,nt,nt,nt
CC(C)C(=O)N1CCN(c2nc3ccc(Cl)cc3s2)CC1,80*,16,-35*,-2,63,1.2,0.96,1.7,-1,19,-19

# Screening results deposited in PubChem BioAssay by Broad Institute.
